Assay results: PubChem BioAssay (NCI)
About 79,000 compounds went through this panel and 15% of them were active in at least one assay; those are over-represented in the sample as a whole. Values without a mark were called inactive. Calls of active or inactive are those of the source. No stated cut-off is given here; in the data, active means growth inhibition above about 70%; inactive means the rest.

What was measured:
[1] = NCI Yeast Anticancer Drug Screen. Data for the rad50 strain (AID 155);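 further: 0% = growth of vehicle-only cultures of the same strain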; conditions: S. cerevisiae rad50 strain growth inhibition; at 50.0 µM; stronger effect = higher value
How it was run: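 Readout: growth inhibition relative to vehicle-treated cultures. Compound exposure was carried out in a genetically defined yeast strain deficient in DNA damage repair.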

[2] = NCI Yeast Anticancer Drug Screen. Data for the mec2-1 strain (AID 157); conditions: S. cerevisiae mec2-1 strain, at 50.0 µM, stronger effect = higher value
How it was run: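 Using mec2-1 yeast: add compound, measure growth, express inhibition versus vehicle-treated cultures.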

[3] = NCI Yeast Anticancer Drug Screen. Data for the sgs1 mgt1 strain (AID 161);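 further: 0% = growth of cultures given vehicle only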; conditions: S. cerevisiae sgs1 mgt1 strain, at 50.0 µM, stronger effect = higher value
How it was run: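 Percent growth inhibition was derived by comparing compound-exposed mutant yeast with vehicle-exposed cultures. The strain carries alterations in DNA damage repair.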

[4] = NCI Yeast Anticancer Drug Screen. Data for the cln2 rad14 strain (AID 165);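 further: 0% = growth equal to vehicle treated cultures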; conditions: S. cerevisiae cln2 rad14 strain, at 50.0 µM, stronger effect = higher value
How it was run: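 Yeast strain cln2 rad14, bearing defects in cell cycle control and DNA repair, serves as the test system; values reflect growth inhibition compared with vehicle.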

[5] = NCI Yeast Anticancer Drug Screen. Data for the bub3 strain (AID 167); conditions: S. cerevisiae bub3 mutant strain, at 50.0 µM, stronger effect = higher value
How it was run: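 Readout: yeast growth inhibition, expressed relative to vehicle-only wells. The test organism is a mutant strain from a panel with lesions in DNA repair or checkpoint genes.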

[6] = NCI Yeast Anticancer Drug Screen. Data for the mlh1 rad18 strain (AID 175); conditions: S. cerevisiae mlh1 rad18 strain growth inhibition; at 50.0 µM; stronger effect = higher value
How it was run: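 Steps: expose repair-defective yeast to compound; measure growth; express inhibition against vehicle-treated controls.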

| SMILES | growth inhibition [1] | growth inhibition [2] | growth inhibition [3] | growth inhibition [4] | growth inhibition [5] | growth inhibition [6] |
| --- | --- | --- | --- | --- | --- | --- |
| O=C1O/C(=C(\Br)c2ccc([N+](=O)[O-])cc2)c2ccccc21 | 30.4% | -27.4% | 19.4% | 0.85% | -5.9% | 1.05% |
| CCCN(CCC)S(=O)(=O)c1ccc(NC(=O)OC(CC)c2ccco2)cc1 (stereo not given) | 27.8% | -3.8% | 8% | 7.85% | -5.5% | 8.8% |
| CCC1(c2ccccc2)Nc2ccccc2C1=Nc1ccccc1 (stereo not given) | 20.1% | 15.5% | 20.2% | 9.5% | 11.7% | 27.4% |
| CC1=C(/C=C/C(O)CC(O)(C(F)(F)F)C(F)(F)F)C(C)(C)CCC1 (stereo not given) | 38% | 20.8% | 18.9% | 43.2% | 17% | 63.1% |
| C=C(C)Cc1cc(C(CC)C(CC)c2ccc(O)c(CC(=C)C)c2)ccc1O (stereo not given) | 18.6% | 20.4% | 47.2% | 34.3% | 6.25% | 46% |
| N#C/C(=C\c1ccccc1)c1cccc(Cl)c1 | -32.2% | -5.8% | -13.3% | -97.1% | 13.8% | -12.7% |
| Cc1cc(=O)[nH]c2c(C)cc(Cl)cc12 | 9.95% | -5.25% | 14.9% | 17.1% | -18.4% | 1.65% |
| N#Cc1ccc(OCc2nc(N)nc(N)c2-c2ccc(Cl)cc2)cc1 | -4.4% | 5.35% | -16.4% | -10% | 20.8% | 14.8% |
| CCCCCCCCCc1ccc(OCCOC(=O)OCCOc2ccc(CCCCCCCCC)cc2)cc1 | 40.9% | -21.9% | 16% | 13.8% | 4.4% | 31.6% |
| CCOC(=O)C(Cc1ccccc1)Nc1c(Cl)c(=O)oc2ccc(C)cc12 (stereo not given) | 18.6% | -3.2% | 32.7% | 26.9% | -16.4% | 19.6% |
| C=C(S(=O)(=O)c1ccccc1)S(=O)(=O)c1ccccc1 (tested in a mixture with another compound) | 92.8% (active) | 97.3% (active) | 96.4% (active) | 98% (active) | 97.8% (active) | 94.9% (active) |
| O=C1OCCC2(CCN(Cc3ccccc3)CC2)O1 | 11.2% | 9.35% | 25.4% | -0.3% | -1.45% | 24.3% |
| CCOC(=O)C(=O)C1C(=O)Nc2ccccc21 (stereo not given) | -12.4% | -4.9% | -6.35% | -2.5% | -18.4% | -12.6% |
| OCC(O)C(O)C(O)C(O)CN=Cc1ccccc1O (stereo not given) | -19.8% | 7.9% | -10.7% | 2.8% | -19.6% | -4.45% |
| Nc1ncnc2oc(-c3ccccc3)nc12 | 1.3% | -0.85% | -6.35% | -40% | -4.25% | 13.7% |
| CCc1ccc(NC(=O)Nc2ccc(Cl)cc2)cc1 | -3.2% | 7.75% | -8.65% | -16.9% | -0.8% | -12.6% |
| COc1ccc(CN)cc1 | -0.7% | -9.6% | -15.2% | 2.75% | 6.85% | -2.6% |
| CCCC(P(=O)(c1ccccc1)c1ccccc1)[P+](CC)(c1ccccc1)c1ccccc1 (stereo not given) | 84.6% (active) | 78.2% (active) | 85.9% (active) | 54.6% | 81.7% (active) | 77.8% (active) |
| O=[N+]([O-])c1ccc2c(c1)C(=Nc1ccccc1)c1cc([N+](=O)[O-])cc([N+](=O)[O-])c1-2 | 8.3% | 5.65% | 19.1% | 21.1% | 3.5% | 13.4% |
| CN(C)CC(/C(Cc1ccccc1)=N\NC(=S)NN)c1ccccc1 (stereo not given) | 23.1% | 9.55% | 38.2% | 21.4% | -3.25% | 13.7% |

| SMILES | growth inhibition [1] | growth inhibition [2] | growth inhibition [3] | growth inhibition [4] | growth inhibition [5] | growth inhibition [6] |
| --- | --- | --- | --- | --- | --- | --- |
| N#CCCC1(c2ccccc2)CCC/C(=C/c2ccccc2)C1=O (stereo not given) | 11.8% | 14.1% | 1.7% | 7.1% | 17.4% | 3% |
| O=C(NCCCN1CC2CCCC2C1)C(c1ccccc1)c1ccccc1 (stereo not given) | -22.9% | -2.55% | -41.8% | -5.3% | -10.7% | -24.3% |
| COc1ccc(C23CCCC(=O)C2C2C(=O)CCCC23c2ccc(OC)cc2)cc1 (stereo not given) | 47.4% | -0.85% | 4.4% | 10.6% | 5.25% | 13.1% |
| COC(=O)C(=O)C1CCc2c(C(=O)OC)nc3[nH]n(-c4ccccc4)c(=O)c3c21 (stereo not given) | 12.1% | -14.3% | 4.2% | -30.2% | 25.1% | 0.25% |
| Ic1ccc(-c2ccccc2)cc1 | -2.95% | -7.7% | 12.1% | -57.7% | 34% | 29.7% |
| CC(=O)ON(C(C)=O)c1ccc(C(N)=O)cc1 | -16.6% | 6.8% | -13.2% | 6.25% | -15.3% | -71.5% |
| S=C([S-])[P+](C1CCCCC1)(C1CCCCC1)C1CCCCC1 | -30.9% | -39.1% | -28.2% | -29.2% | -39.1% | -39.2% |
| Nc1cc2c3c(cccc3c1Br)C(=O)OC2=O | 99.5% (active) | 99.8% (active) | 99.7% (active) | 99.3% (active) | 99.7% (active) | 99.5% (active) |
| O=C(/C=C/c1c(-c2ccccc2)[nH]c2ccccc12)c1cccc([N+](=O)[O-])c1 | 43% | 17.1% | 42% | 20.9% | 19.9% | 36.2% |
| Nc1nc2c(nnn2-c2ccc(Cl)cc2)c(=O)[nH]1 | -4.3% | -4.15% | -5.85% | -25.1% | -0.5% | -6.25% |
| O=C(C=C(C(F)(F)F)C(F)(F)F)/C=C/c1ccccc1 | 99.5% (active) | 99.7% (active) | 99.5% (active) | 99.5% (active) | 99.3% (active) | 99.4% (active) |
| N#CCCN(CCC#N)C(=O)Nc1cccc2ccccc12 | 10.2% | -9.15% | 5.7% | 12.8% | -2.25% | -16.5% |
| O=C(NC1CC12c1ccccc1-c1ccccc12)Oc1ccc2ccccc2c1 (stereo not given) | 68.4% | 18.8% | 60.9% | 45.8% | 55.2% | 57.4% |
| CCNC1=C(Cl)C(=O)c2ccccc2C1=O | -11.9% | -9.8% | 12.2% | -21.4% | 8.7% | 14.9% |
| Cc1ccnc(C2=C(O)c3ccccc3C2=O)c1 | 20% | 0.1% | -9.75% | 1.15% | -2.8% | 12.8% |
| COc1cc(CC2c3cc(OC)c(OC)cc3CCN2C)c(Oc2cc3c(cc2OC)-c2c(OC)c(OC)c(OC)c4c2C(C3)N(C)CC4)cc1OC (stereo not given) | 9.7% | -0.95% | -7.05% | 13.8% | 0.3% | 1.2% |
| CCOC(Nc1ccccc1[N+](=O)[O-])C(=O)c1ccccc1 (stereo not given) | 21.4% | 8.05% | 1.35% | 28.7% | 24.4% | 12.7% |
| Cn1c(N)cc(=O)nc1N | -7.55% | 2.05% | 6.2% | 10.7% | -1% | 8.2% |
| CC(c1ccccc1)C(C)(C)O (stereo not given) | 10.2% | -8.25% | 27% | 20.3% | -14.5% | -4.95% |
| CC(C)/C(Cl)=N/OC(=O)Nc1ccc(Br)cc1 | 34.6% | 47.5% | 90.5% (active) | 24.1% | 69.3% | 81.8% (active) |
